Compounds with a hit are over-represented: about 19% of the library has one in this group of screens.
DT40 TDP1 no CPT = qHTS for Inhibitors of human tyrosyl-DNA phosphodiesterase 1 (TDP1): qHTS in cells in absence of CPT; Potency, µM (series often up to 46.2 µM), most hits filed as inhibitors; hit rate 15% among 420,000; AID 686978, 2013; DT40 Tdp1-/- hTDP1 cells, no CPT, ATP luminescence, 48 h; further: nearly all actives have a fitted effect of over 55% in size
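DT40 Tdp1-/-;hTDP1 cells, no CPT (DMSO vehicle only), 400 cells/well; compounds pin-transferred; ≥48 hr, 37 °C; CellTiter-Glo 30 min RT dark, luminescence read.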
HT1080 IDH1KD tx = qHTS for induction of synthetic lethality in tumor cells producing 2HG: qHTS for the HT-1080-IDH1KD cell line; HT-1080 IDH1 knockdown viability, ATP luminescence, 48 h; Potency, µM (top dose mostly 46.1 µM), actives largely listed as cytotoxic; hit rate 2% among 360,000; AID 686971, 2013
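HT-1080-IDH1KD cells (IDH1 knocked down), 750/well in RPMI with 5% FBS, treated with compound 48 h at 37 degrees C. Viability by CellTiter-Glo luminescence, normalised to DMSO and no-cell wells; concentration-response curves classed.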
KB-V1 cytotox = qHTS assay for MDR1-selective chemotherapeutics: Primary screen using the drug-selected MDR subline cells KB-V1. KB-V1 MDR cells viability, CellTiter-Glo, 72 h. Potency, µM (top dose mostly 46.1 µM), most hits filed as cytotoxic. hit rate 3.4% among 400,000; further: nearly all actives have a fitted effect of over 60% in size
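qHTS viability screen in drug-selected KB-V1 MDR cells: 72 h compound treatment at 37 degrees C, ATP luminescence end point.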
HT1080-NT tox = qHTS for induction of synthetic lethality in tumor cells producing 2HG: qHTS for the HT-1080-NT fibrosarcoma cell line; HT-1080-NT fibrosarcoma viability, CellTiter-Glo ATP luminescence, 48 h; Potency, µM (doses to about 46.1 µM), usual class: cytotoxic; hit rate 1.6% among 360,000;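 further: NT is the 2HG producing partner of a matched IDH1 knockdown line; nearly all actives have a fitted effect of over 55% in size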
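750 cells/well, RPMI + 5% FBS; 2 h settle, compound pin-transfer, 48 h at 37 degrees C. CellTiter-Glo 10 min RT, luminescence. Normalized to DMSO and media-only wells.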
TDP1 cell CPT = qHTS for Inhibitors of human tyrosyl-DNA phosphodiesterase 1 (TDP1): qHTS in cells in presence of CPT | hit rate 12% among 420,000 | Potency, µM (series often up to 46.2 µM), usual class: inhibitors | chicken DT40 Tdp1-/-;hTDP1 cells + 20 nM CPT, ATP luminescence, 48 h; further: nearly all actives have a fitted effect of over 55% in size
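Chicken DT40 Tdp1-/- cells complemented with human TDP1, 400 cells/well, exposed to compounds plus 20 nM camptothecin for at least 48 h at 37 C; viability read as ATP content by CellTiter-Glo luminescence.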
KB-3-1 tox = qHTS assay for MDR1-selective chemotherapeutics: Primary screen using the parental adenocarcinoma cell KB-3-1; KB-3-1 viability, CellTiter-Glo ATP luminescence, 72 h; Potency, µM (titrated, usually from 46.1 µM), most hits filed as cytotoxic; hit rate 1.4% among 400,000; further: nearly all actives have a fitted effect of over 60% in size
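72 h, 37 °C compound treatment of KB-3-1 parental cells; CellTiter-Glo added, 10 min, luminescence read. Data corrected against DMSO-only plates and normalized before curve fitting.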
Hits are given with their value; i = inactive; ? = inconclusive; nt = no result shown. The call rests on the fitted dose curve; in most records, active means well fitted curve in the direction sought with a large enough effect; inconclusive means small, poorly fitted or top-dose-only effect, or another doubt; inactive means no such curve, though single readings can be large; an effect the other way counts as inactive or inconclusive.

SMILES | DT40 TDP1 no CPT | HT1080 IDH1KD tx | KB-V1 cytotox | HT1080-NT tox | TDP1 cell CPT | KB-3-1 tox
Cc1c(C(=O)N2CCN(S(=O)(=O)c3ccc(F)cc3)CC2)oc2ccccc12 | ? | i | i | i | ? | i
Oc1ccc(N2CCN(c3ncnc4sc(-c5ccccc5)cc34)CC2)cc1 | 23µM | ? | ? | 13µM | ? | i
CCN(CC)C(=O)c1ccc(-c2nnc(Nc3ccc(C(=O)NC)cc3)c3ccccc23)cc1 | ? | i | i | i | 15µM | i
CC(=O)Nc1ccc(S(=O)(=O)N2CCC3(CC2)OCCO3)cc1 | i | i | i | i | i | i
CCOc1cccc(-c2nnc3sc(-c4cc(OC)c(OC)c(OC)c4)nn23)c1 | ? | i | 8.2µM | i | ? | ?
COc1ccc(C2C(=O)c3ccccc3C2=O)cc1 | i | i | i | i | i | i
CS(=O)(=O)Nc1ccc([N+](=O)[O-])cc1OC1CCCCC1 | ? | nt | nt | nt | i | nt
COc1cccc(C(=O)C2CCCN(Cc3cccn3-c3ccccn3)C2)c1 (configuration not stated) | 18µM | ? | i | ? | ? | i
COc1cccc(/C=N/NC(=O)c2cc(-c3ccccn3)nc3ccccc23)c1O | 8.2µM | ? | ? | ? | 9.2µM | ?
CCC(=O)Nc1c2c(nn1-c1ccc(F)cc1)CS(=O)(=O)C2 | i | i | i | i | i | i
COc1ccc(CCNC(=O)CCc2c(C)nc3c(c(C)nn3-c3ccccc3)c2C)c(OC)c1 | 16.4µM | nt | i | nt | 23.1µM | i
Cc1ccc(NC(=O)CC(NCC2CCCO2)C(=O)O)cc1C (configuration not stated) | i | i | i | i | i | i
Cc1ccc(C)c(N2CCN(CCCNC(=O)Cn3ncc4c5ccccc5n(C)c4c3=O)CC2)c1 | 10µM | nt | i | nt | 15µM | i
COc1ccc(CCC(C)N2CCC(Oc3ccc(C(=O)N4CCCC4)cc3)CC2)cc1 (configuration not stated) | ? | i | nt | i | 26µM | nt
COc1ccc(C(CNC(=O)c2oc3c(Cl)cccc3c2C)N2CCCC2)cc1 (configuration not stated) | 23.1µM | i | i | i | 16.4µM | i
CCN(CC)c1ccc(/C=N/NC(=O)c2cc(C)nc3ccccc23)cc1 | ? | ? | i | i | i | i
O=C(COc1ccc2ccccc2c1Br)Nc1cccnc1 | ? | i | i | i | 16.4µM | i
COc1ccc(-c2csc(NC(=O)CN3C(=O)C4CCCCC4C3=O)n2)cc1OC (configuration not stated) | i | i | ? | i | i | i
CCc1nc2ccc(C(=O)Nc3ccc4c(c3)OCC(=O)N4)cn2c1N(C)C(=O)Cc1ccccc1 | i | i | i | i | i | i
O=c1oc(-c2ccccc2Cl)nc2ccsc12 | 15µM | i | i | i | ? | i
CN(C(=O)COc1ccccc1C(=O)NCCOc1ccccc1)c1ccccc1 | 2.3µM | ? | 8.2µM | 21µM | 2.3µM | 15µM
COc1ccccc1N1CCN(/N=C/c2ccc([N+](=O)[O-])cc2)CC1 | ? | i | i | i | ? | i
O=C(Nc1c2c(nc3ccccc13)CCCC2)c1ccccc1F | ? | i | i | i | i | i
Cn1nc(C(=O)N2CCN(c3ccc(Cl)cc3)CC2)c2c1-c1ccccc1S(=O)(=O)C2 | ? | i | i | i | 16µM | ?
Cc1ccc(C(=O)NCCc2nnc3ccc(SCC(=O)Nc4ccccc4F)nn23)cc1 | i | i | nt | i | i | nt
SMILES | DT40 TDP1 no CPT | HT1080 IDH1KD tx | KB-V1 cytotox | HT1080-NT tox | TDP1 cell CPT | KB-3-1 tox
O=C(Nc1ccc(C(=O)N2CCCC2)cc1)c1ccccc1 | ? | i | ? | i | ? | ?
COc1ccc(OC)c(-c2oc3ccccc3c(=O)c2O)c1 | ? | ? | i | ? | i | i
O=C(COc1ccc(Cl)cc1Br)Nc1ccccc1N1CCCC1 | ? | i | ? | i | 21µM | ?
CN(C)c1ncc2ncc(=O)n(Cc3ccc(F)cc3)c2n1 | 20.6µM | nt | nt | nt | 10.3µM | nt
Cc1cc(C)c2c(CN3CCN(c4ccccc4F)CC3)cc(=O)oc2c1 | ? | i | i | i | 23µM | i
Cc1ccc(C2CC(C(F)(F)F)n3nc(C(=O)NCc4c(C)nn(C)c4C)c(Cl)c3N2)cc1 (configuration not stated) | 5.17µM | ? | 5.8µM | ? | 4.61µM | 20.6µM
Nc1nonc1-c1nc2ccccc2n1CC(=O)Nc1cccc(C(F)(F)F)c1 | 13µM | nt | nt | nt | ? | nt
O=C(Nc1cccc(S(=O)(=O)N2CCCCC2)c1)C1COc2ccccc2O1 (configuration not stated) | ? | i | i | i | ? | i
CC(=O)CCC1C2C(O)C(C(C)C)C(OC(=O)/C=C/c3ccccc3)CC12C (configuration not stated) | 25.9µM | i | i | i | 18.4µM | i
COc1cccc(CNC(=O)[C@@H]2CCCN2C(=O)[C@H]2CCCCN2C(=O)c2c(F)cccc2F)c1 | ? | i | ? | i | i | i
COC(=O)N1CCCCC1c1cc(C(=O)Nc2ccc3c(c2)OCO3)no1 (configuration not stated) | i | i | i | i | i | i
Cc1cccc(C)c1NC(=S)N(CCN1CCCCCC1)Cc1ccco1 | 18µM | i | ? | i | ? | i
CCCCCCCCCC[n+]1ccc(/C=C/c2c[nH]c3ccccc23)cc1 | 0.11µM | nt | ? | nt | 0.32µM | 5.2µM
FC(F)C(F)(F)Oc1cccc(Nc2nccn3c(-c4cc(C(F)(F)F)cc(C(F)(F)F)c4)cnc23)c1 | ? | i | i | i | ? | i
